Results reported in PubChem BioAssay AID1259416 (Broad Institute, 2018).
Where “and” joins values, the source holds several entries; their conditions need not be identical. Equal values may be shown once. The campaign covered roughly 69,000 compounds. About 2,600 (3.8%) were called active. Cut-off read from the data, not from the text of the source: active = activity change below about -70% (passing the limit was not always enough); inconclusive = no clear call, values can overlap the other calls. The list comes from a sample in which actives are over-represented; it also holds similar structures and randomly drawn compounds. More than one record can exist for a structure, and the calls need not agree.

test: T. gondii growth inhibition with IFN-gamma, primary screen, cell-based (AID 1259416); settings: Toxoplasma gondii growth in IFN-gamma-treated host cells; stronger effect = lower value; concentration not given here;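 note: host cells are HeLa cells infected with Toxoplasma gondii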

Row | SMILES | activity change, negative = inhibition
1 | C[C@H]1CN([C@@H](C)CO)C(=O)c2cccc(NC(=O)c3ccc(-c4nccs4)cc3)c2O[C@@H]1CN(C)C(=O)Nc1ccc(C(F)(F)F)cc1 | -80.3% (active)
2 | COc1cccc(-n2c(=O)c(C(=O)NC(C)c3ccccc3)c(O)c3cccnc32)c1 (centres undefined) | -12.7% (inactive)
3 | Cc1cc(C(F)F)nn1CC(=O)NCCn1ncc(-c2ccncc2)c1-c1cccs1 | -65.9% (inactive)
4 | CC(=O)c1c(C)nn(CCC(=O)N2CCC(c3ccccc3C(=O)O)C2)c1C (centres undefined) | 2.53% (inactive)
5 | CN1CCC(NCCN(C)S(C)(=O)=O)CC1 | 12.1% (inactive)
6 | Cc1ccc(C(=O)N2CC[C@H]3[C@@H]2CCN3c2nncs2)o1 | 17.4% (inactive)
7 | COc1ccc(S(=O)(=O)Nc2ccc3c(c2)C(=O)N([C@@H](C)CO)C[C@H](C)[C@H](CN(C)Cc2ccc(C(F)(F)F)cc2)OCCCC[C@@H](C)O3)cc1 | -47% (inactive)
8 | O=C(CC1CCN(Cc2ccccn2)CC1)Nc1ccc(OC2CCCC2)cc1 | -69.9% (inactive)
9 | COc1ccc(NS(=O)(=O)c2cc3c4c(c2)CCC(=O)N4CCC3)cc1OC | 2.51% (inactive)
10 | C[C@@H]1CCCCO[C@@H](CN(C)S(=O)(=O)c2ccccc2)[C@H](C)CN([C@H](C)CO)C(=O)c2cc(NC(=O)Nc3ccc4c(c3)OCO4)ccc2O1 | -79.4% (active)
11 | COc1cccc(NC2COC3(CCN(S(=O)(=O)c4cccc(F)c4)CC3)C2)c1 (centres undefined) | -1.19% (inactive)
12 | O=C(C1CCOCC1)N1CC(=O)N2[C@H](CO)[C@H](c3ccc(C#CC4CCCCC4)cc3)[C@H]2C1 | 19.2% (inactive)
13 | CO[C@@H]1CN(C)C(=O)c2ccc(NS(C)(=O)=O)cc2OC[C@@H](C)N(CC2CC2)C[C@@H]1C | -56.4% (inactive)
14 | COc1cccc(-c2cn[nH]c2C2CCCN2S(=O)(=O)c2ccc(Cl)cc2)c1 (centres undefined) | -31.9% (inactive)
15 | O=C(Nc1cccnc1)c1cc2c(s1)-c1ccccc1CC2 | -101% (active)
16 | CC(C)c1cc(C(=O)NCCCc2nc3ccccc3n2C)n(C)n1 | -0.0637% (inactive)
17 | COC(=O)Nc1nc2ccc(Sc3ccccc3)cc2[nH]1 | -69.1% (inactive) and 7.35% (inactive) and -78% (active)
18 | O=C(O)CC1(CC(=O)Nc2ccc(N3CCCCC3)cc2)CCCCC1 | 96.8% (inactive)
19 | CC1=CC[C@@H]2CN(C(=O)c3cc(C(C)(C)C)[nH]c(=O)n3)C[C@@H]2C1 | 5.83% (inactive)
20 | COc1cc(-c2nc(CN3[C@@H]4CC[C@H]3CNC(=O)C4)c(C)o2)cc2c1OCO2 | -3.36% (inactive)
21 | c1ccc(C2CCCN2Cc2ccc3occc3c2)nc1 (centres undefined) | 2.99% (inactive)

Row | SMILES | activity change, negative = inhibition
22 | Cn1cc(CN2CCc3ncnc(-c4ccccc4)c3CC2)cn1 | -8.43% (inactive)
23 | CC(C)c1noc(C2CCCN(C(=O)c3cccc4ccnn34)C2)n1 (centres undefined) | 88% (inactive)
24 | Cc1[nH]c(/C=C2\C(=O)Nc3ccc(S(=O)(=O)Cc4c(Cl)cccc4Cl)cc32)c(C)c1C(=O)N1CCC[C@@H]1CN1CCCC1 | -79.5% (active) and -88.9% (active) and -63.2% (inactive)
25 | Cc1cc(N2CCN(c3nc(C)cc(C)n3)CC2)ncn1 | 3.08% (inactive)
26 | O=C(c1cn(-c2ccccc2)nn1)N(Cc1ccsc1)CC1CCCO1 (centres undefined) | 1.85% (inactive)
27 | OCCn1c(-c2ccc(-c3ccn[nH]3)cc2)nc2ccccc21 | 92.2% (inactive)
28 | CN(C)C(=O)C[C@]12COC[C@H]1CN(Cc1ccc3ccccc3n1)C2 | -5.46% (inactive)
29 | Cc1ccc(-c2nc(Cn3nnc(C(=O)NCc4ccccn4)c3C)c(C)o2)cc1 | -57.8% (inactive)
30 | COc1ccc2c(c1)NC1(CCN(S(=O)(=O)c3ccc(F)c(Cl)c3)CC1)c1cccn1-2 | 11.3% (inactive)
31 | CC(C)CN1C(=O)N(C2Cc3ccccc3C2)C(=O)C12CCN(Cc1nc3ccccc3n1C)CC2 | -8.38% (inactive)
32 | Cc1ccc2oc(CN(CCCO)Cc3sccc3C)c(C)c2c1 | -33.4% (inactive)
33 | COc1ccc(-c2nc3c(s2)CN(S(=O)(=O)c2ccc(C)cc2C)CC3)cc1OC | -101% (active)
34 | CCCc1nc(C)c(CNC(=O)C2CCOC2)s1 (centres undefined) | -2.34% (inactive)
35 | O=C(CCn1nnc2ccccc21)N1CCCC(c2ccn[nH]2)C1 (centres undefined) | 2.46% (inactive)
36 | c1cncc(-c2nc3c(c(NCCC4CCOC4)n2)CCNC3)c1 (centres undefined) | -9.13% (inactive)
37 | CC(C)C(=O)Nc1cccnc1-c1ccc(C(C)N2CCOCC2)cc1 (centres undefined) | 0.361% (inactive)
38 | Cc1nc(C)n(CCC(=O)N2CCN(S(=O)(=O)c3ccccc3)CC2)n1 | 55.6% (inactive)
39 | O=C(CC1CC1)N1CC[C@@H]2[C@H](CO)Nc3ccc(-c4ccc(F)cc4)cc3[C@@H]21 | -30.6% (inactive)
40 | Cn1c(CNC(=O)CC2CCCC2)nnc1SCc1ccccn1 | 2.95% (inactive)
41 | Cc1cccc(Cc2c(C)[nH]n(-c3nc4ccccc4[nH]3)c2=O)c1 | -124% (active)
42 | O=C(c1cccs1)N1CCn2c(Cn3cccn3)cnc2C1 | 3.34% (inactive)

Row | SMILES | activity change, negative = inhibition
43 | CCN(CC)c1ncnc2c1cnn2CC(=O)NCc1ccccc1 | -95.8% (active)
44 | CSc1nnc(SC)n1CCNC(=O)Nc1cccc(Cl)c1 | -80.6% (active)
45 | COCC12CCCOC1CCN(S(=O)(=O)C1CC1)C2 (centres undefined) | 5.49% (inactive)
46 | Cc1ccsc1CN(CCCN1CCOCC1)CC1=Cc2ccccc2OC1 | 97.9% (inactive)
47 | Cc1ccc2c(c1C)-n1cccc1C1(CCN(S(=O)(=O)c3ccc(C4CCCCC4)cc3)CC1)N2 | 30.2% (inactive)
48 | C[C@H]1CN([C@@H](C)CO)S(=O)(=O)c2ccc(C#Cc3cccc(F)c3)cc2O[C@@H]1CN(C)S(=O)(=O)c1cn(C)cn1 | -91.2% (active)
49 | COc1ccc(CN2C(=O)CO[C@H]3CN(C(=O)NC4CC4)C[C@@H]32)cc1 | 15.8% (inactive)
50 | CN1Cc2ccccc2CC2(CCN(Cc3ccsc3)CC2)C1=O | 0.416% (inactive)
51 | Cc1ccc2cc(CN(c3ccc(C)c(C)c3)S(C)(=O)=O)c(=O)[nH]c2c1 | -50.6% (inactive)
52 | O=C(Cn1ncc2c(N3CCCC3)ncnc21)NCc1ccccc1 | 10.5% (inactive)
53 | COCCn1nnnc1CN(Cc1ccccc1)Cc1cc2ccc(C)c(C)c2[nH]c1=O | -81.4% (active)
54 | Cc1ccc(O)c(CCc2ccccc2)n1 | 8.51% (inactive) and 1.67% (inactive)
55 | O=C(O)C1CSC(C2CC=CCC2)N1 (centres undefined) | 3.83% (inactive)
56 | Cc1ccsc1CNc1cccc(C(=O)N(C)Cc2snnc2C)c1 | -4.49% (inactive)
57 | Cc1ccc(Cl)cc1NC(=O)CN1C(=O)CCc2cc(S(=O)(=O)N3CCCCC3)ccc21 | 0.0244% (inactive)
58 | CCN(CC)C(=O)[C@@H]1C[C@H](N)CN1C(=O)Cc1ccc(F)c(C)c1 | 3.3% (inactive)
59 | O=C(Cc1ccccc1)NCCc1nc(N2CCOCC2)ncc1C(=O)N1CCCC1 | 8.84% (inactive)
60 | Cc1ccc(Nc2nc(C(=O)Nc3ccc(Cl)cc3F)nc3ccccc23)cc1 | 4.67% (inactive)
61 | Cc1cccc(OC2CCN(C(=O)c3ccc(OCc4nonc4C)cc3)CC2)c1 | -46.1% (inactive)
62 | CC(=O)N1CC(=O)N(c2cnn(C)c2)CC12CCN(C(=O)c1cnc(C)cn1)C2 (centres undefined) | 8.89% (inactive)
63 | O=C(Nc1ccccc1Br)c1nc(Nc2ccccc2)c2ccccc2n1 | -74.2% (active)

Row | SMILES | activity change, negative = inhibition
64 | CS(=O)(=O)N1CCO[C@H]2[C@@H](OCc3cccnc3)CC[C@H]21 | 37.3% (inactive)
65 | O=C(NCc1cccc(Br)c1)c1nc(Nc2ccc(F)cc2)c2ccccc2n1 | -65.9% (inactive)
66 | O=S(=O)(c1ccc(Cl)c(Cl)c1)N1CCc2c([nH]c3ccccc23)C1C(F)(F)F (centres undefined) | -82.6% (active)
67 | COc1ccccc1OCc1cc(C(=O)NCCF)n[nH]1 | 35.8% (inactive)
68 | COc1ccccc1CNC(=O)c1c(O)c2cccnc2n(-c2ccccc2)c1=O | -37.8% (inactive)
69 | CCC[C@H](NC(=O)/C(C#N)=C/c1cccc(Br)n1)c1ccccc1 | -72.2% (active)
70 | Cc1ccccc1C(=O)NCCc1csc(-c2ccc(F)cc2)n1 | -18% (inactive)
71 | CN(C(=O)Nc1ccc(Cl)cc1)n1cnc2ccccc2c1=O | -50.7% (inactive)
72 | CCOC(=O)c1c(C(F)(F)F)cc(-c2ccccc2)nc1C | 12.4% (inactive)
73 | COc1ccc(OC)c(NC(=O)Cn2c(=O)cc(C(=O)N3CCCCC3)c3ccccc32)c1 | 5.37% (inactive)
74 | O=S(=O)(NCc1ccccc1)N1CCCC1c1ccccn1 (centres undefined) | -3.86% (inactive)
75 | COc1cc(/C=C/CN2CCC3(CC2)c2ccccc2[C@@H](NC(=O)C(C)C)[C@@H]3OC)ccc1O | 12.6% (inactive)
76 | CCc1ccc(NC(=O)c2c(O)c3cccnc3n(-c3ccccc3)c2=O)cc1 | 86% (inactive)
77 | Fc1ccc(Cl)cc1-c1nc(Nc2ccncc2)c2nccnc2n1 | -81% (active)
78 | O=S(=O)(NCCC1=CCCCC1)c1ccc(S(=O)(=O)NC2CCCCC2)cc1 | -84.3% (active)
79 | Cc1cc(-c2cccc(O)c2)nc(-c2ccccc2O)n1 | -20% (inactive)
80 | CCc1ccccc1NC(=O)Cn1ncc2c(N(CC)CC)ncnc21 | -34.2% (inactive)
81 | Cn1c(=O)c(-c2nc(-c3cccs3)no2)c(O)c2ccccc21 | 67.9% (inactive)
82 | Cc1ccc(S(=O)(=O)Nc2ccc3c(c2)C(=O)N([C@@H](C)CO)C[C@@H](C)[C@H](CN(C)Cc2ccc(C(F)(F)F)cc2)O3)cc1 | -72.9% (active)
83 | COC(=O)c1cc2n(n1)CCN(S(=O)(=O)c1ccc(C)cc1OC)C2 | -2.93% (inactive)
84 | Cc1cc(C)c2c(-n3cccc3)c(C(=O)c3ccc(Cl)cc3)sc2n1 | -91.8% (active)
